Screening results as filed in PubChem BioAssay.
Most compounds without a hit are left out; they make up all but 2.9% or so of the library.
esBAF inh – SWI/SNF esBAF complex inhibition | AID 602393 | reporter increase, % at 12.5 µM | mouse ES cells, Bmi1-luciferase knock-in reporter, 24 h; 100% = twice the neutral-well signal | actives 2% (n = 350,000); in the data active = activation above about 40%; inconclusive = no clear call, values can overlap the other calls;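 also: a rise in the Bmi1 reporter signal indicates esBAF inhibition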
Wnt act – Wnt/beta-catenin pathway activation. Wnt/beta-catenin reporter cell assay, activator, plate reader. activation, % at 9.35 µM. actives 1.2% (n = 300,000). AID 743398; in the data active = activation above about 30%, passing the limit was not always enough; inconclusive = no clear call, values can overlap the other calls
PvdQ acylase – P. aeruginosa PvdQ acylase inhibition. actives 0.063% (n = 340,000). purified PvdQ acylase, fluorescence plate reader. inhibition, % at 10 µM; in the data active = inhibition above about 30%, passing the limit was not always enough; inconclusive = no clear call, values can overlap the other calls
MITF act – increases MITF-driven TRPM1 promoter luciferase signal. SK-MEL-5 TRPM1-promoter luciferase, 24 h; % of positive control, neutral wells = 0. activation, % at 12.5 µM. AID 588334. actives 0.75% (n = 300,000);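 active = mean activation of at least 80% with every replicate also reaching 80%; inconclusive = mean reaches 80% but some replicate falls short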
N-glyco inh – blocks N-linked glycosylation in D54 reporter cells. D54 ERlucT glycosylation luciferase reporter, 24 h; percent of 100 nM tunicamycin response. reporter increase, % at 12.5 µM. actives 0.23% (n = 360,000);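 active = mean luciferase reporter signal, scaled so untreated is 0 and the glycosylation-blocking control 100, at or above a set limit in every replicate; inconclusive = mean reaches the limit but not every replicate does; inactive = mean below the limit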;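 also: luciferase carries N-glycosylation sites so blocking glycosylation raises the light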
Vif imaging – blocks HIV Vif function. actives 0.35% (n = 340,000). inhibition, % at 7.49 µM. HEK293T cells, Vif self-association by quenched fluorescence, imaging, 24 h; in the data active = inhibition above about 50%, passing the limit was not always enough; inconclusive = no clear call, values can overlap the other calls; inactive = below about 31%
Numbers stand for hits.

Screening CCOc1ccc(N2C(=O)c3ccccc3C2O)cc1 (stereo unspecified) returned esBAF inh inconclusive, Wnt act 43, PvdQ acylase inactive, N-glyco inh inactive and Vif imaging inactive.
For O=C(CSc1nc(N2CCCCC2)nc(N2CCCCC2)n1)c1ccccc1 the results were esBAF inh inactive, Wnt act inactive, PvdQ acylase inactive, N-glyco inh inactive and Vif imaging inactive.
CC1(C)CC(=O)/C(=N/Nc2ccc(Cl)cc2)CO1 was read as esBAF inh 55, Wnt act 52, PvdQ acylase inactive, MITF act inactive, N-glyco inh inactive and Vif imaging inactive.
`O=C(NC(=S)Nc1ccc2ncccc2c1)c1ccccc1` gave esBAF inh 67.2, Wnt act inactive, PvdQ acylase inactive, MITF act inactive, N-glyco inh inactive and Vif imaging inactive.
`CCOc1ccc(-c2nnc(-c3cccs3)o2)cc1OCC` gave esBAF inh inactive, PvdQ acylase inactive, N-glyco inh inactive and Vif imaging inactive.
COc1ccc(NC(=O)c2ccc(Br)o2)cc1 was read as Wnt act inconclusive, PvdQ acylase inactive, MITF act inactive and N-glyco inh inactive.
Screening O=C(NCC[C@H]1CC[C@@H](NC(=O)c2cccnc2)[C@H](CO)O1)Nc1ccc(F)cc1 returned esBAF inh inactive.
For COc1ccc(C2CC(c3ccncc3)=NN2c2ccc(S(N)(=O)=O)cc2)cc1 (stereo unspecified) the results were esBAF inh 83, Wnt act inactive, PvdQ acylase inactive, MITF act inactive, N-glyco inh inactive and Vif imaging 93.
C[C@@H]1CCCCO[C@@H](CN(C)S(=O)(=O)c2ccc(F)cc2)[C@H](C)CN([C@@H](C)CO)C(=O)c2cc(NC(=O)c3ccccc3)ccc2O1 was read as esBAF inh inactive.
For C[C@H](O)C#Cc1cnc2c(c1)C(=O)N([C@H](C)CO)C[C@H](C)[C@@H](CN(C)CC1CCCC1)O2 the results were esBAF inh inactive.
`Cc1ccc(S(=O)(=O)N(C)C[C@@H]2Oc3ccc(NC(=O)c4ccncc4)cc3CC(=O)N([C@@H](C)CO)C[C@@H]2C)cc1` gave esBAF inh inactive.
Screening COCC#Cc1ccc([C@@H]2[C@H](C#N)N(C(=O)Cc3ccccc3)[C@H]2CO)cc1 returned esBAF inh inactive.
For O=C1CCC(c2ccccc2)c2ccccc21 (stereo unspecified) the results were esBAF inh inactive, Wnt act 52, N-glyco inh inactive and Vif imaging inactive.
For CC1(C)CC(=O)C=C(c2ccc3[nH]ccc3c2)C1 the results were esBAF inh inactive, Wnt act inactive, PvdQ acylase inactive, MITF act inactive, N-glyco inh inactive and Vif imaging inactive.
Cc1nnsc1C(=O)Nc1cc(Cl)ccc1Cl was read as esBAF inh inactive, Wnt act 42, PvdQ acylase inactive, N-glyco inh inactive and Vif imaging inactive.
Screening COc1cc(C2Nc3ccccc3C(=O)N2c2ccccc2)ccc1O (stereo unspecified) returned esBAF inh inactive, Wnt act inactive, PvdQ acylase inactive, MITF act inactive, N-glyco inh inactive and Vif imaging inactive.
Nc1nc(N)c(N=O)c(OCC2CCCCC2)n1 was read as esBAF inh 42, Wnt act inactive, PvdQ acylase inactive, MITF act inactive, N-glyco inh inactive and Vif imaging inactive.
For COCC(=O)N(C)C[C@@H]1Oc2ncc(C#Cc3ccccc3)cc2C(=O)N([C@@H](C)CO)C[C@H]1C the results were esBAF inh inactive.
Screening Clc1nc2ccccc2cc1-c1nnn(-c2ccccc2)n1 returned esBAF inh 62, Wnt act inactive, PvdQ acylase inactive, N-glyco inh inactive and Vif imaging inactive.
For C/C(=C\c1ccccc1)C(=O)NCc1ccco1 the results were Wnt act 32, PvdQ acylase inactive, MITF act inactive, N-glyco inh inactive and Vif imaging inactive.
`O=C(COc1ccc(Cl)cc1Cl)c1ccc[nH]1` gave esBAF inh inconclusive, Wnt act 33, PvdQ acylase inactive, MITF act inactive, N-glyco inh inactive and Vif imaging inactive.
Screening COC(=O)c1c(-c2ccc(OC)cc2)sc2cc3c(cc12)OCO3 returned esBAF inh 49.1, Wnt act 33.4, PvdQ acylase inactive, MITF act 91.7, N-glyco inh inactive and Vif imaging inactive.
For Cc1occc1C(=O)N/N=C/C(Br)=C\c1ccccc1 the results were Wnt act 58, PvdQ acylase inactive, N-glyco inh inactive and Vif imaging inactive.
For C[C@@H]1CN([C@H](C)CO)C(=O)Cc2cc(NS(C)(=O)=O)ccc2O[C@H]1CN(C)C(=O)Nc1cccc2ccccc12 the results were esBAF inh inactive.
Screening C[C@H]1CN([C@@H](C)CO)C(=O)Cc2cc(NC(=O)Cc3cn(C)c4ccccc34)ccc2O[C@@H]1CN(C)C(=O)Nc1cccc2ccccc12 returned esBAF inh inactive.
C[C@H](CO)N1C[C@H](C)[C@@H](CN(C)S(=O)(=O)c2ccc(F)cc2)OCCCC[C@H](C)Oc2ccc(NS(=O)(=O)c3ccc(F)cc3)cc2C1=O was read as esBAF inh inactive.
Screening COc1ccc(/C=N/NC(=O)c2cccc([N+](=O)[O-])c2)cc1OC returned Wnt act inactive, PvdQ acylase inactive, MITF act inactive, N-glyco inh inactive and Vif imaging inactive.
O=C(Nc1ccc(F)cc1)N1C[C@H]2[C@@H](c3ccccc31)[C@H](CO)N2C(=O)c1ccccc1F was read as esBAF inh inactive.
CC(=O)Nc1nc2c(C)cc(NC(=O)C3CCCCC3)cc2s1 was read as esBAF inh 60, Wnt act inactive, PvdQ acylase inactive, N-glyco inh inactive and Vif imaging inactive.
`COc1ccccc1C(=O)OCCc1ccccc1` gave esBAF inh 78, Wnt act inactive, PvdQ acylase inactive, MITF act 141, N-glyco inh inactive and Vif imaging inactive.
For Cc1ccc2nc(-c3ccc(Cl)cc3)c(Cc3ccccc3C(F)(F)F)n2c1 the results were esBAF inh 50, Wnt act inactive and N-glyco inh inactive.
For CCCC#Cc1cnc2c(c1)C(=O)N([C@H](C)CO)C[C@H](C)[C@H](CN(C)C(=O)C1CCCCC1)O2 the results were esBAF inh inactive.
Screening O=C(NC(=S)Nc1ccccc1)c1ccc(Br)o1 returned esBAF inh 45, Wnt act 50, PvdQ acylase inactive, MITF act inactive, N-glyco inh inactive and Vif imaging inactive.
COc1cc(C2C(C#N)=C(N)OC3=C2C(=O)CC(C)(C)C3)cc([N+](=O)[O-])c1O (stereo unspecified) was read as Wnt act 40, PvdQ acylase inactive, MITF act inactive, N-glyco inh inactive and Vif imaging inactive.
`CC(C)(C)c1csc(N/N=C/c2ccc(O)cc2)n1` gave esBAF inh inconclusive, Wnt act inactive, PvdQ acylase inactive, MITF act 97.3, N-glyco inh inactive and Vif imaging inactive.
